In PubChem BioAssay (NCI):
Where “and” joins values, the source holds several entries; their conditions need not be identical. Equal entries are not always repeated. About 83,000 compounds went through this panel and 20% of them were active in at least one assay; those are over-represented in the sample as a whole.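 48-hour exposure, single concentration, 96-well plates; percent growth endpoint where 0 means no net growth. Active: below 10.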 A number with no mark means an inactive call. Calls of active or inactive are those of the source.

Tests used:
Experiment in all cases: NCI-60 one-dose screen, 48 h (100 = growth as untreated, 0 = no growth, -100 = all killed)
Details in all cases: 10 µM unless noted
SK-MEL-2 melanoma = system: SK-MEL-2 melanoma
SN12C renal = system: SN12C renal
UO-31 renal = system: UO-31 renal
TK-10 renal = system: TK-10 renal
ACHN renal = system: ACHN renal
CAKI-1 renal = system: CAKI-1 renal
CCRF-CEM leukemia = system: CCRF-CEM leukemia
MOLT-4 leukemia = system: MOLT-4 leukemia
SR leukemia = system: SR leukemia
RPMI-8226 leukemia = system: RPMI-8226 leukemia
OVCAR-8 ovarian = system: OVCAR-8 ovarian
OVCAR-5 ovarian = system: OVCAR-5 ovarian
OVCAR-4 ovarian = system: OVCAR-4 ovarian
SK-OV-3 ovarian = system: SK-OV-3 ovarian
IGROV1 ovarian = system: IGROV1 ovarian
OVCAR-3 ovarian = system: OVCAR-3 ovarian
NCI/ADR-RES ovarian = system: NCI/ADR-RES ovarian
A498 renal = system: A498 renal
HS 578T breast = system: HS 578T breast

Compound | growth (SK-MEL-2 melanoma) | growth (SN12C renal) | growth (UO-31 renal) | growth (TK-10 renal) | growth (ACHN renal) | growth (CAKI-1 renal) | growth (CCRF-CEM leukemia) | growth (MOLT-4 leukemia) | growth (SR leukemia) | growth (RPMI-8226 leukemia) | growth (OVCAR-8 ovarian) | growth (OVCAR-5 ovarian) | growth (OVCAR-4 ovarian) | growth (SK-OV-3 ovarian) | growth (IGROV1 ovarian) | growth (OVCAR-3 ovarian) | growth (NCI/ADR-RES ovarian) | growth (A498 renal) | growth (HS 578T breast)
Cn1c(-c2ccccc2)cc(=O)cc1-c1ccccc1 | 10.8% | 92.6% | 79% | 91.5% | 0.204% (active) | 83.6% | 79.8% | 81.4% | 69.5% | 78.9% | 80.1% | 79.2% | 85.6% | 92.4% | 88% | 122% | 82.2% | – | –
COC(=O)CCOc1ccccc1 | 84% | 110% | 86.8% | 108% | 91.8% | 86.3% | 95.2% | 98.6% | 99.5% | 92.7% | 91.1% | 113% | 92.8% | – | 68.9% | 97% | 108% | 83.9% | –
CCN(CC)CCO/N=C1\CC(c2ccc(OC)c(OC)c2)Oc2ccccc21 (stereo not drawn) | 104% | 99.1% | 71.7% | 86.9% | 101% | 83.3% | 93% | 90.6% | 98.5% | 87.8% | 102% | 95.4% | 96.5% | 96.5% | 88.8% | 111% | 89.6% | – | 90.3%
NCCSSC/C=C\CSSCCN | 113% | 98.6% | 80% | 107% | 110% | 101% | 95.8% | 98% | 107% | 94.9% | 97% | 121% | 103% | – | 115% | 109% | 107% | 88.9% | 93%
Cc1cc(Cl)nc(Nc2ccccc2)n1 | 106% | 96.1% | – | 94.4% | 98.9% | 78.7% | 99.3% | 94.8% | 97.7% | 117% | 102% | 103% | 100% | 102% | 100% | 95.5% | 100% | 93.3% | 99.6%
CCCCCCC(C)CC1=C(O)c2ccccc2C(=O)C1=O (stereo not drawn) | 68.9% | 46.6% | 42.7% | 60.5% | 37.5% | – | 33.3% | 26.6% | 61.7% | 37.6% | 56.6% | 62.4% | 46.3% | – | – | 46.5% | 50.2% | 54.3% | –
CC(C)(C)C1=CC(=O)C(C(C)(C)C)=CC1=O | 95.2% and 94.5% | 93.7% and 102% | 93.1% and 91.5% | 102% and 94.6% | 94.5% and 114% | 90.7% | 96.1% and 97.9% | 83.4% and 105% | 78.9% and 97% | 86.9% and 102% | 91.5% and 96.5% | 109% | 93.3% and 118% | 93.6% and 102% | – | 111% and 110% | 108% | 122% | 104%
CC(CN(C)C)CN1c2ccccc2Sc2ccccc21 (stereo not drawn) | 91.3% and 103% | 65% and 85.2% and 80.5% | 51.7% and 77.9% and 71.7% | 82.6% and 76.6% and 81.6% | 76.1% and 92.2% and 85.9% | 62.3% and 69.6% | 82.1% and 85.3% and 77.6% | 75.7% and 100% and 76.7% | 79.1% and 96.2% and 45.7% | 74.9% | 95.7% and 109% and 101% | 88.9% and 79.7% | 88.1% and 102% and 84% | 97.2% and 95.8% and 101% | 73.5% and 92% | 114% and 98.6% and 90.7% | 79.2% and 85.1% and 81.4% | 108% and 95% and 82.6% | 77.5% and 91.1% and 67.1%
COc1cc(NCCCCCNC(C)C)c2ncccc2c1 | 93.1% and 66.7% | 93.5% and 83.6% | 59.7% and 45.4% | 91.9% and 90.1% | 100% and 90.5% | 91.6% and 92.5% | 106% and 117% | 104% and 88% | 82.8% and 133% | 107% and 98.1% | 104% and 89.6% | 95.2% and 86.9% | 44.4% and 45.7% | 84.3% | 90.3% and 60.4% | 92% | 91.5% and 93.7% | 77.2% | 83.5%
N=c1sc2ccccc2n1CC(=O)O | 95.4% | 94.1% | 86.4% | 96.9% | 105% | 97.8% | 85.8% | 117% | 106% | 93.7% | 4.81% (active) | 110% | 115% | 106% | 107% | 114% | 108% | 102% | 92%
Cc1cccc(Cl)c1N | 121% | 112% | 103% | 111% | 108% | 92.8% | 128% | 100% | 98.9% | 120% | 96.1% | 110% | 117% | – | 153% | 117% | 101% | 107% | 87.6%
CC(C)(C)C1CCC(=NO)CC1 (stereo not drawn) | 94.5% | 103% | 71.7% | 108% | 105% | 97.2% | 99.8% | 123% | 116% | 92.5% | 91.9% | 90.3% | 97.3% | 101% | 99.5% | 104% | 103% | 97.4% | 102%
O=[N+]([O-])c1ccc(NC2CCCCC2)nc1 | 104% and 107% | 104% and 108% | 90% and 76.3% | 103% and 101% | 101% and 97.5% | 96.7% and 95.7% | 103% and 96.3% | 95.2% and 106% | 98.1% | 111% and 101% | 118% and 101% | 104% and 100% | 109% | 108% | – | 112% and 114% | 105% and 103% | 102% | 100% and 101%
